# Screening data deposited in PubChem BioAssay by National Center for Advancing Translational Sciences (NCATS).
# The full list was thinned out, with hits kept by preference.
# PI5P4K alpha inh: qHTS for Inhibitors of phosphatidylinositol 5-phosphate 4-kinase (PI5P4K). Phosphatidylinositol 5-phosphate 4-kinase type-2 alpha (Homo sapiens), P48426. PI5P4Kalpha enzyme, ADP-Glo luminescence, 60 min; hits give low values. max response, %. 1.2% of 330,000 active. AID 652105, 2013; active = max response of -50% or lower; inconclusive = between -30% and -50%; inactive = -30% or higher; also: value at the top dose of about 77 µM; % is scaled to controls: 0 for no effect and ±100 for the full control effect
#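 Controls without substrate or without enzyme flank wells where PI5P4Kalpha converts substrate using 5 microM ATP (final). Incubation lasts 60 minutes at room temperature; ADP formed is read by ADP-Glo luminescence.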
# Pin1 inhibitor: qHTS Assay to Find Inhibitors of Pin1. Peptidyl-prolyl cis-trans isomerase NIMA-interacting 1 (Homo sapiens), Q13526. Pin1 FP peptide displacement, HiFluor488, 10 min. Potency, µM (series often up to 115 µM), inactives show at the highest dose activity, negative = inhibition, most hits filed as inhibitors. 0.009% of 390,000 active. AID 504891, 2011; active = well fitted inhibition curve with a large enough effect in the polarisation, with a control signal flat, not every such curve was filed as active; inconclusive = small, poorly fitted or top-dose-only effect, or effect the other way, or a change in a side signal; inactive = no such curve, though single readings can be large or run the other way; the % refers to the polarisation; also: potency is read from the fitted curve at half-maximal effect; % is scaled to controls: 0 for no effect and ±100 for the full control effect
# Target sequence (Q13526 whole entry, looked up): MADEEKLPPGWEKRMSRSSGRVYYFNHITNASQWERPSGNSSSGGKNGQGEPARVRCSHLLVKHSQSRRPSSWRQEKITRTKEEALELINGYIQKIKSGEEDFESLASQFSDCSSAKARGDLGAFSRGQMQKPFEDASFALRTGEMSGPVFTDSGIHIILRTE
# Tb PGK inh: qHTS Assay to Find Inhibitors of Phosphoglycerate Kinase | Phosphoglycerate kinase, glycosomal (Trypanosoma brucei brucei), P07378 | PGK/GAPDH coupled, Kinase-Glo luminescence, 60 min | Potency, µM (highest dose often 57.5 µM), inactives show at the top dose activity change, negative = inhibition, most hits filed as inhibitors | 0.043% of 380,000 active | AID 602233, 2012; also: potency is read from the fitted curve at half-maximal effect; % is scaled to controls: 0 for no effect and ±100 for the full control effect; nearly all actives have a fitted effect of over 60% in size
#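 Luminescent ATP detection (Kinase-Glo Plus) follows a 60-minute room-temperature incubation, with wells lacking PGK as controls. Buffer: 100 mM TEA (pH 7.6), 5 mM MgCl2, 0.01% Tween-20. Coupling enzyme GAPDH (100 nM final) supplies unstable 1,3-BPG in-well.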
# Tb PFK inh-1: qHTS Assay to Find Inhibitors of T. brucei phosphofructokinase. 0.17% of 330,000 active. T. brucei PFK, ADP-Glo luminescence. ATP-dependent 6-phosphofructokinase (Trypanosoma brucei brucei), O15648. AID 485367, 2010. Potency, µM (top dose mostly 57.5 µM), inactives show at the top dose activity, negative = inhibition, actives largely listed as inhibitors;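 also: potency is read from the fitted curve at half-maximal effect; 0% = uninhibited 1x PFK enzyme wells and -100% = no-enzyme wells; nearly all actives have a fitted effect of over 60% in size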
# Target sequence (O15648 whole entry, looked up): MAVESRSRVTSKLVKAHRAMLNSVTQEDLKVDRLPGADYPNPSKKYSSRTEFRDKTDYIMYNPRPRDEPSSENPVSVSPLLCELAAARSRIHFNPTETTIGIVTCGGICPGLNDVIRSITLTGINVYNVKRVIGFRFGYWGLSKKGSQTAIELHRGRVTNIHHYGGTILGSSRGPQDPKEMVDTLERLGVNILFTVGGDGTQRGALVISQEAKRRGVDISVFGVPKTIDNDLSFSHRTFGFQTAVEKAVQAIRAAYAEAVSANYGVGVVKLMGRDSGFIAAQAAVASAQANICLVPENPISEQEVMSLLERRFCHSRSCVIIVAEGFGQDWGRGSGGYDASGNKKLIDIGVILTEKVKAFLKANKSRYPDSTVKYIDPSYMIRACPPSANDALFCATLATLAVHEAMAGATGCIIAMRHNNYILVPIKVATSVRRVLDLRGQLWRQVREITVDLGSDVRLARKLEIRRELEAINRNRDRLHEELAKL
#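 Luminescent ADP detection (ADP-Glo, two-step: ATP depletion then ADP-to-ATP conversion for luciferase) reported PFK activity after 45 min room-temperature reaction of 1.25 nM enzyme with 0.5 mM F6P and 0.1 mM ATP at pH 8.0.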
# PI4K2A inh: qHTS for small molecular inhibitors of PI4K2A. Phosphatidylinositol 4-kinase type 2-alpha (Homo sapiens), Q9BTU6. purified PI4K2A, ADP-Glo luminescence, 1 h; hits give low values. activity change, negative = inhibition, % at 76.9 µM. 0.13% of 420,000 active; in the data active = activity change below about -50%; inconclusive = mostly about -30% to -49%;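 also: -100% = wells without enzyme as full effect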
#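 ADP-Glo luminescence measured ADP generated by PI4K2A enzyme (4 ug/mL before mixing) with 1.2 mM PI substrate (pre-mix) and 300 microM ATP (pre-mix). Tris pH7.5 buffer with MgCl2, Triton X-100; 1 h reaction at ambient temperature.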
# TbPFK ATP: Tb PFK orthogonal confirmatory assay using ATP depletion (Kinase-Glo Plus) as an alternative measure of Tb PFK activity: Hit Validation. shares compounds with Tb PFK inh-1. Tb PFK enzyme, ATP depletion, Kinase-Glo Plus luminescence. Potency, µM (highest dose often 57.5 µM), for the others: at the highest dose inhibition. 47% of 1,100 active; calls by dose curve; also: potency is read from the fitted curve at half-maximal effect; nearly all actives have a fitted effect of over 60% in size
# Tb PFK inh-2: Inhibitors of T. brucei phosphofructokinase: Hit Validation | 41% of 1,100 active | AID 504637, 2011 | purified T. brucei PFK, ADP-Glo luminescence, 45 min | Potency, µM (series often up to 57.5 µM), inactives show at the highest dose activity change, negative = inhibition, actives largely listed as inhibitors | shares compounds with Tb PFK inh-1;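 also: potency is read from the fitted curve at half-maximal effect; plate controls were full PFK enzyme control for no effect and no enzyme control for full effect; nearly all actives have a fitted effect of over 60% in size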
# * = called active by the depositor; i = inactive; ? = inconclusive; . = no result shown. Unless noted, calls follow the shape of the dose curve; as a rule, active = well fitted curve in the direction sought with a large enough effect; inconclusive = small, poorly fitted or top-dose-only effect, or another doubt; inactive = no such curve, though single readings can be large; an effect the other way counts as inactive or inconclusive.
SMILES,PI5P4K alpha inh,Pin1 inhibitor,Tb PGK inh,Tb PFK inh-1,PI4K2A inh,TbPFK ATP,Tb PFK inh-2
CCOc1ccc(CN2C(=O)c3ccccc3Sc3ccc(C(=O)N4CCC5(CC4)OCCO5)cc32)cc1,.,19%,4%,.,2,.,.
O=C(CCc1nc(C2=CCN(Cc3cccc(Cl)c3)CC2)no1)Nc1ccccc1F,.,-1%,-3%,.,4,.,.
COc1cc(-c2cc(=O)c3c(O)c(OC)c(OC)c(O)c3o2)ccc1O,?,3%,-15%,?,-14,6µM*,9.5µM*
ClC1=C(Cl)C2(Cl)C(CBr)CC1(Cl)C2(Cl)Cl (stereo not drawn),.,.,.,.,-4,.,.
CCCCCCCCN=Cc1c(O)[nH]c(=O)[nH]c1=O,-1,-7%,-4%,1%,1,.,.
CCC1(CC)C(=O)NC(=O)NC1=O,.,.,.,.,-2,.,.
COc1cc(/C=N/NC(=O)Cn2c([N+](=O)[O-])cnc2C)ccc1OC(=O)N(C)C,.,5%,.,-5%,1,.,.
O=C1NC(=O)N(Cc2ccccc2)C(=O)/C1=C\N1CCCc2ccccc21,?,?,-7%,0%,-2,.,.
CC1=C(C(=O)O)N2C(=O)C(NC(=O)CCCC(=O)O)C2SC1 (stereo not drawn),-8,-11%,i,-1%,-19,.,.
C[C@]12Cc3cn4c(nc3C=C1CCC1C2CC[C@@]2(C)[C@H]1CC[C@@]2(O)C#N)nc1ccccc14 (stereo partly drawn),.,.,.,.,3,.,.
CC(=O)[C@H]1CC[C@H]2[C@@H]3CC[C@H]4C[C@](C)(O)CC[C@]4(C)[C@H]3CC[C@]12C,.,.,.,.,1,.,.
COc1ccccc1NS(=O)(=O)c1cc(NC(=O)c2sccc2C)ccc1N1CCCC1,?,25%,0%,?,-1,12µM*,24µM*
O=C(O)COc1ccc(Br)cc1C(c1c(C(=O)O)[nH]c2ccccc12)c1c(C(=O)O)[nH]c2ccccc12,-8,?,-9%,3%,-2,.,.
CC1(C)OC(=O)C(=Cc2ccc(-c3ccc(S(N)(=O)=O)cc3)o2)C(=O)O1,-59*,-11%,-9%,?,-17,7%,?
Cc1ccccc1CN1C(=O)CN=C(c2ccccc2)c2cc(Cl)ccc21,.,6%,-4%,.,0,.,.
CN(C)/C=c1\sc2c(C#N)cc(C(=O)c3ccc(Br)cc3)n2c1=O,-17,28%,3%,4%,4,.,.
CN1C(=O)[C@@H](NC(=O)c2cc3ccccc3[nH]2)N=C(c2ccccc2)c2ccccc21,.,.,.,.,1,.,.
O=C(Cc1ccc(F)cc1)N/N=C/c1ccc(-c2ccc(Cl)c(C(=O)O)c2)o1,-11,0%,i,?,-5,?,?
C#CCNc1ccc([N+](=O)[O-])cc1,1,-4%,1%,24µM*,-4,21µM*,27µM*
O=C1NC(=O)C(=Cc2ccc(SC3CCCCC3)o2)C(=O)N1,-75*,-12%,?,9%,-27,.,.
COc1ccc(CN2C(=O)NC(=O)/C(=C/c3ccc(OC)c(OC)c3OC)C2=O)cc1,-17,20%,5%,-30%,-10,.,.
C[C@]12CC[C@H]3[C@@H](CCC4=CC(=O)CC[C@@H]43)[C@@H]1CC[C@@H]2OC(=O)CCC1CCCCC1,.,.,.,.,-1,.,.
COC(=O)[C@H]1C[C@@]2(C)c3ccccc3N[C@H]2N1,.,.,.,.,-5,.,.
CCn1cc(/C=N\NC(=O)Cc2ccc(Cl)cc2)cn1,-4,4%,2%,19µM*,3,7.6µM*,15µM*
Cc1ccc(-n2c(/C=C/c3cc(Br)cs3)nc3ccccc3c2=O)cc1,.,9%,-2%,.,-3,.,.
SMILES,PI5P4K alpha inh,Pin1 inhibitor,Tb PGK inh,Tb PFK inh-1,PI4K2A inh,TbPFK ATP,Tb PFK inh-2
O=c1[nH]sc2cc(F)ccc12,-82*,-14%,6%,?,-3,19µM*,27µM*
COc1cc(C(=O)NN=Cc2ccc(N(CCCl)CCCl)cc2)cc(OC)c1OC,2,38%,i,.,2,.,.
O=C(c1ccc(NC(=S)Nc2ccc(Cl)c(Cl)c2)cc1)N1CCCC1,18,10%,-4%,21µM*,11,?,?
CC[C@]1(C(=O)OC)[C@H]2C(=O)N(Cc3ccccc3)C(=O)[C@H]2[C@H]2CN=C(SCc3ccc(C(=O)OC)cc3)N21,6,?,4%,-2%,0,.,.
Cc1cccc(NCc2ccc([N+](=O)[O-])s2)c1,1,-1%,i,?,-4,21µM*,?
Cc1ccc(Cl)cc1NC(=O)C[n+]1ccc(Cc2ccc([N+](=O)[O-])cc2)cc1,0,2%,7%,?,-4,?,?
Cc1cc(C)cc(N2C(=O)NC(=O)/C(=C\C=C\c3ccco3)C2=O)c1,-30,?,-5%,?,-15,11µM*,21µM*
CCOC(=O)CC[C@@H]1CC[C@]2(CCCN(Cc3ccncc3)C2)O1,.,.,.,.,0,.,.
O=[N+]([O-])c1cc2c(cc1Br)CCN2,0,4%,0%,3.4µM*,1,4.3µM*,6µM*
COc1ccc(/C=C2\C(=O)NC(=O)N(CCC3=CCCCC3)C2=O)c(OC)c1,?,20%,-4%,-3%,?,.,.
NNC(=O)CNc1cccc(Cl)c1,-1,3%,-2%,12µM*,9,24µM*,27µM*
COc1cc(/C=C2\C(=O)NC(=O)N(c3ccccc3)C2=O)cc(OC)c1OC,?,-2%,i,4%,-11,.,.
O=c1[nH]c(=O)c2ccccc2o1,2,?,i,.,2,.,.
Cc1cccc(Cn2cccc(C(=O)Nc3cc(C)on3)c2=O)c1,.,7%,4%,.,-1,.,.
O=c1[nH]c2ccsc2c(=O)n1-c1ccc(F)c(Cl)c1,.,-6%,4%,?,1,-28%,29%
O=C1OC(/C(=C\Nc2cc(Cl)ccc2O)[N+](=O)[O-])c2ccccc21 (stereo not drawn),-3,.,0%,?,-10,3%,-13%
COC(=O)C(O)(c1ccc(NC(=O)c2cccs2)cc1)C(F)(F)F (stereo not drawn),-9,-1%,i,1%,-1,.,.
